Assay results: PubChem BioAssay (NCI)
About 83,000 compounds went through this panel and 20% of them were active in at least one assay; those are over-represented in the sample as a whole.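 96-well plates, one dose, 48 hours. Percent growth reported; active if below 10.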 Calls of active or inactive are those of the source.

Columns and labels:
Test in all cases: NCI-60 one-dose screen, 48 h (100 = growth as untreated, 0 = no growth, -100 = all killed)
Conditions in all cases: 10 µM unless noted
DU-145 prostate = test system: DU-145 prostate
K-562 leukemia = test system: K-562 leukemia
MALME-3M melanoma = test system: MALME-3M melanoma
MDA-MB-231 breast = test system: MDA-MB-231 breast
RXF 393 renal = test system: RXF 393 renal
SF-268 CNS = test system: SF-268 CNS
SF-295 CNS = test system: SF-295 CNS
SF-539 CNS = test system: SF-539 CNS
UACC-257 melanoma = test system: UACC-257 melanoma
M14 melanoma = test system: M14 melanoma

Measured: growth

N#C/C(=C\c1ccc(-c2ccc(Cl)cc2)o1)C(=O)Nc1ncc(Cc2ccc(Br)cc2)s1
active: DU-145 prostate 9.81% | MALME-3M melanoma -34.1% | MDA-MB-231 breast 3.41% | SF-295 CNS -2.23% | SF-539 CNS 1.63%
inactive: K-562 leukemia 42.7% | RXF 393 renal 33.1% | SF-268 CNS 33.2% | UACC-257 melanoma 46.6% | M14 melanoma 10.2%

Fc1ccc2nc(-c3cnn4cccnc34)sc2c1
inactive: DU-145 prostate 103% | K-562 leukemia 86.2% | MALME-3M melanoma 108% | MDA-MB-231 breast 84.3% | RXF 393 renal 92.9% | SF-268 CNS 82.5% | SF-295 CNS 100% | SF-539 CNS 86.7% | UACC-257 melanoma 100% | M14 melanoma 101%

O=C(Nc1cc(C(F)(F)F)cc(C(F)(F)F)c1)Nc1ccc2oc(=O)ccc2c1
inactive: DU-145 prostate 18.3% | K-562 leukemia 13.7% | RXF 393 renal 39.7% | SF-268 CNS 21.1% | SF-539 CNS 21.4% | M14 melanoma 18.1%
active: MALME-3M melanoma -26.4% | MDA-MB-231 breast -9.24% | SF-295 CNS 0.342% | UACC-257 melanoma 1.17%

CN1CCN(CCNc2nc(-c3cccc(NS(=O)(=O)c4cccc5c(N(C)C)cccc45)c3)cs2)CC1
inactive: DU-145 prostate 81.8% | K-562 leukemia 10.6% | MALME-3M melanoma 44% | MDA-MB-231 breast 64.8% | RXF 393 renal 61.6% | SF-268 CNS 82.7% | SF-295 CNS 42.6% | SF-539 CNS 68.1% | UACC-257 melanoma 53.9% | M14 melanoma 62.9%

COc1ccc2c(c1)c(/C=N/Nc1ccnc3cc(Cl)ccc13)cn2C
active: DU-145 prostate -93.3% | K-562 leukemia -48.1% | MALME-3M melanoma -77.2% | MDA-MB-231 breast -82.8% | RXF 393 renal -81.1% | SF-268 CNS -67.1% | SF-295 CNS -84.4% | SF-539 CNS -82.9% | UACC-257 melanoma -84.2% | M14 melanoma -72%

COc1ccc2c(c1)c(-c1nnc(N)nc1-c1c[nH]c3ccc(F)cc13)cn2C
inactive: DU-145 prostate 70.4% | K-562 leukemia 11.9% | MALME-3M melanoma 75.7% | MDA-MB-231 breast 73.7% | RXF 393 renal 47.8% | SF-268 CNS 54.2% | SF-295 CNS 33% | SF-539 CNS 40.5% | UACC-257 melanoma 62.5% | M14 melanoma 32.8%

COC(=O)c1cccc(NC2=C(Cl)C(=O)c3nc(C)ccc3C2=O)c1
active: K-562 leukemia 6.34%
inactive: DU-145 prostate 105% | MALME-3M melanoma 87.5% | MDA-MB-231 breast 62.6% | RXF 393 renal 59.7% | SF-268 CNS 99.5% | SF-295 CNS 107% | SF-539 CNS 111% | UACC-257 melanoma 62% | M14 melanoma 98.3%

NCCNC(=O)c1cccc(COc2ccccc2NC(=O)c2cc(Br)c(Br)[nH]2)c1
active: K-562 leukemia -16.3%
inactive: DU-145 prostate 96.3% | MALME-3M melanoma 98.9% | MDA-MB-231 breast 91.4% | RXF 393 renal 93.4% | SF-268 CNS 61.9% | SF-295 CNS 88.3% | SF-539 CNS 96.2% | UACC-257 melanoma 116% | M14 melanoma 102%

O=C(CCl)Nc1ccc(NC(=O)c2cc(Cl)ccc2O)c(Cl)c1
inactive: DU-145 prostate 95.2% | K-562 leukemia 32.8% | MALME-3M melanoma 81.8% | MDA-MB-231 breast 87.6% | RXF 393 renal 87.4% | SF-268 CNS 85% | SF-295 CNS 83.6% | SF-539 CNS 73.1% | UACC-257 melanoma 89.9% | M14 melanoma 76.6%

CCN(CC)c1ccc(/C=N/NC(=O)c2ccc(NS(C)(=O)=O)cc2)c(O)c1
inactive: DU-145 prostate 31.3% | K-562 leukemia 14.2% | MDA-MB-231 breast 38.4% | SF-268 CNS 22.7%
active: MALME-3M melanoma 4.46% | RXF 393 renal -9.12% | SF-295 CNS 9.79% | SF-539 CNS 7.08% | UACC-257 melanoma -6.91% | M14 melanoma 0.206%

Cc1[nH]c(C(=O)Nc2ccccc2OCc2cccc(C(=O)NC3CCCNC3)c2)c(Cl)c1Cl (stereo not given)
inactive: SF-268 CNS 25.1% | UACC-257 melanoma 94.6%
active: DU-145 prostate -89% | K-562 leukemia -38.9% | MALME-3M melanoma -68.4% | MDA-MB-231 breast -68% | RXF 393 renal -69.4% | SF-295 CNS -87.9% | SF-539 CNS -84.6% | M14 melanoma -87%

Cc1csc(/N=C(N)/N=C(\N)c2cccnc2)n1
inactive: DU-145 prostate 96.8% | K-562 leukemia 42.4% | MALME-3M melanoma 60.7% | MDA-MB-231 breast 86.9% | RXF 393 renal 89.7% | SF-268 CNS 77.2% | SF-295 CNS 48.4% | SF-539 CNS 79.5% | UACC-257 melanoma 95.5% | M14 melanoma 51.6%

CCOP(=O)(OCC)OC[C@]12CC[C@@H](C)[C@H](C)C1C1=CC[C@@H]3[C@@]4(C)CCCNC(C)(C)[C@@H]4CC[C@@]3(C)[C@]1(C)CC2 (stereo not given in full)
inactive: MALME-3M melanoma 20% | MDA-MB-231 breast 39% | RXF 393 renal 16.6% | SF-268 CNS 37.4% | SF-295 CNS 18.6% | SF-539 CNS 60.2% | UACC-257 melanoma 13.4%
active: DU-145 prostate 1.04% | K-562 leukemia -59.7% | M14 melanoma -65.7%

COc1ccc2c(c1)c(-c1nc(N)nnc1-c1c[nH]c3ccccc13)cn2C
inactive: DU-145 prostate 59.6% | K-562 leukemia 16.3% | MALME-3M melanoma 37.2% | MDA-MB-231 breast 46.2% | RXF 393 renal 39.5% | SF-268 CNS 45.6% | SF-295 CNS 23.7% | SF-539 CNS 25.2% | UACC-257 melanoma 67.4% | M14 melanoma 29.8%
